Laboratory results: PubChem BioAssay (NCATS)
Inconclusive results are not listed. Values without a mark were called inactive. Active and inactive are the calls of the source. The call rests on the fitted dose curve; in most records, active means well fitted inhibition curve with a large enough effect; inconclusive means small, poorly fitted or top-dose-only effect; inactive means flat fitted curve, though single readings scatter. *1 amine or outer side, *2 acyl side, *3 side chain or, on linkers, in order; H or OH if unused. Where a SMILES comes first, the peptide text is derived from it. [ ]: non-standard residue; d: D form. The star is where a group is joined. X13 = O=C(C(CC(O)CO)O[*:1])[*:2]; AMC = Cc1cc(=O)oc2cc(N*)ccc12; NMeV = CN[CH](C(=O)O)C(C)C; Cbz = O=C(OCc1ccccc1)*; NMeA = CN[CH](C)C(=O)O; βAla = NCCC(=O)O

assay: P-glycoprotein substrates identified in KB-8-5-11 adenocarcinoma cell line, qHTS therapeutic library screen (AID 1346987); conditions: KB-8-5-11 (P-gp overexpressing) viability, CellTiter-Glo, 72 h; series mostly up to 44.5 µM; activity change, negative = cytotoxicity: at the top concentration; further: nearly all actives have a fitted effect of over 65% in size
Procedure, shortened: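 Human cervical adenocarcinoma KB-8-5-11 cells, selected in colchicine to over-express P-gp and assayed without it, were exposed for 72 h to titrated compounds. An ATP-based luminescent viability signal gave AC50.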
On the % scale 0 is the no-effect control and ±100 the full control effect.

| SMILES | activity change, negative = cytotoxicity | outcome |
| --- | --- | --- |
| COC(=O)[C@H](O)[C@H]1C(C)(C)[C@H](OC(C)=O)[C@@]2(O)C(=O)[C@]1(C)C1CC[C@]3(C)C(CC(=O)O[C@H]3c3ccoc3)[C@]13O[C@@H]32 (stereo partly drawn) | -5.25% [at 17.3 µM] | – |
| CC(C)/C=C1/NC(=O)C(C(C)C)n2c1nc1c(O)cccc1c2=O (stereo not drawn) | -0.929% | – |
| COc1cccc(C)c1C(=O)O[C@@H]1C[C@H](O[C@H]2[C@H](O)C[C@H](O[C@@H]3CCC[C@H]4[C@H]3C=C[C@@H]3CCCC/C=C/[C@H]5C=C(C(=O)O)[C@@H](C)C[C@@]56OC(=O)C(=C6O)OC(=O)[C@@]34C)O[C@@H]2C)O[C@H](C)[C@H]1O | – | inactive [at 9.29 µM] |
| CC(=O)NCC1CN(c2ccc(-c3ccc(CNCc4cn[nH]n4)cc3)c(F)c2)C(=O)O1 (stereo not drawn) | -5.92% | – |
| O=C(Nc1ccc(N2CCC(C(=O)N3CCOCC3)CC2)cc1)c1cnc(Oc2ccccc2)nc1 | – | inactive |
| C=C1C(OC(C)=O)C(=O)C2C(C)(C)C(O)CCC2(C)C1CC(OC(C)=O)/C(C)=C/COC(C)=O (stereo not drawn) | -4.36% [at 17.3 µM] | – |
| C=C(C(=O)O)C1CC(O)C2(C)CCCC(C)(O)C2C1 (stereo not drawn) | – | inactive |
| C=C(CCO)C(=O)OCC1OCC(OC(=O)C(=C)CCO[C@@H]2O[C@H](CO)[C@@H](O)[C@H](O)[C@H]2O)C(O)C1O (stereo partly drawn) | 2.76% [at 17.3 µM] | – |
| CCOC(=O)C(CCc1ccccc1)NC1CCCN2CCCC(C(=O)O)N2C1=O (stereo not drawn) | – | inactive |
| CC(=O)O[C@@H](C[C@@H]1C=C(C)C(=O)O1)[C@H](C)[C@H]1CCC2[C@@]3(C)CC[C@H](O[C@@H]4O[C@H](CO)[C@@H](O)[C@H](O)[C@H]4O[C@@H]4O[C@@H](C)[C@H](O)[C@@H](O)[C@H]4O)C(C)(C)C3CC[C@@]2(C)[C@@]12COC(=O)C2 (stereo partly drawn) | -0.38% [at 9.29 µM] | – |
| N#Cc1ccc(C2CCCc3cncn32)cc1 (stereo not drawn) | – | inactive [at 17.3 µM] |
| O=C(C[C@@H]1C(C(=O)O)=CO[C@@H](O[C@@H]2O[C@H](CO)[C@@H](O)[C@H](O)[C@H]2O)/C1=C\CO)OCCc1ccc(O)c(O)c1 | – | inactive [at 17.3 µM] |
| C=C(CCO)C(=O)OCC1OCC(OC(=O)C(=C)CCO[C@@H]2O[C@H](COC(=O)C(=C)CCO[C@@H]3O[C@H](CO)[C@@H](O)[C@H](O)[C@H]3O)[C@@H](O)[C@H](O)[C@H]2O)C(O)C1O (stereo partly drawn) | 9.54% [at 17.3 µM] | – |
| COc1ccc(C(=O)CC(=O)O)c2c1C=CC(C)(C)O2 | 1.19% | – |
| C=C1CC[C@@H]2[C@](C)(CO)[C@H](O[C@@H]3O[C@H](CO)[C@@H](O)[C@H](O)[C@H]3O)CC[C@@]2(C)[C@@H]1C/C=C1/C(=O)OC[C@H]1O | -13.1% [at 17.3 µM] | – |
| O=C(OC[C@H]1O[C@@H](Oc2ccccc2COC(=O)C2(O)C=CCCC2O)[C@H](O)[C@@H](O)[C@@H]1O)c1ccccc1 (stereo partly drawn) | 7.94% [at 17.3 µM] | – |
| NC(=O)[C@@H]1CC[C@H](c2ccc(OCc3ccccc3F)cc2)N1 | -13.2% | – |
| COC(=O)[C@]1(C)CCC[C@@]2(C)[C@@H]3CC[C@@H]4C[C@@]3(CC[C@@H]21)C[C@H]4C(=O)O | – | inactive |
| CCC(C)C(=O)OC[C@H]1O[C@H](O[C@H]2O[C@H](CO)[C@@H](O)[C@H](O)[C@H]2O)[C@H](O)[C@@H](O)[C@@H]1O (stereo partly drawn) | 0.763% [at 17.3 µM] | – |

| SMILES | activity change, negative = cytotoxicity | outcome |
| --- | --- | --- |
| CCOC(=O)c1ccc(NC2CCCCC2)c(N)c1 | -3.48% | – |
| CC1(C)CC[C@]2(C(=O)O[C@@H]3O[C@H](CO)[C@@H](O)[C@H](O)[C@H]3O)CC[C@]3(C)C(=CCC4[C@@]5(C)CC[C@H](O[C@@H]6O[C@H](C(=O)O)[C@@H](O[C@@H]7O[C@H](CO)[C@@H](O)[C@H](O)[C@H]7O)[C@H](O)[C@H]6O[C@@H]6O[C@H](CO)[C@@H](O)[C@H](O)[C@H]6O)C(C)(C)C5CC[C@]43C)C2C1 (stereo partly drawn) | – | inactive [at 9.29 µM] |
| CN1CCc2cc(Cl)c(O)cc2[C@@H](c2cccc3c2OCC3)C1 | -17.6% | – |
| CCC(C)C1NC(=O)C2CCCN2C(=O)C(CC(O)CO)OC(=O)CCNC(=O)C(C)N(C)C(=O)C(C(C)C)N(C)C1=O (stereo not drawn) (cyclo([X13]PI[NMeV][NMeA][βAla]); configuration not given here) | – | inactive [at 17.3 µM] |
| C[C@@H]1CCC2C(C)(C)[C@H](O)[C@H](O)C[C@]2(C)[C@@]12Cc1c(O)cc3c(c1O2)CN(CCCC(=O)O)C3=O (stereo partly drawn) | 1.51% [at 17.3 µM] | – |
| c1ccc2c(Nc3nnc(-c4ccncc4)s3)cccc2c1 | -12.4% | – |
| OC[C@@]1(O)CO[C@H](OC[C@H]2O[C@@H](OCCc3ccccc3)[C@H](O)[C@@H](O)[C@@H]2O)[C@@H]1O | 9.18% [at 17.3 µM] | – |
| Cc1ccccc1N1CCN(S(=O)(=O)C[C@]23CC[C@H](C[C@@H]2NC(=O)[C@@H](N)CCS(C)(=O)=O)C3(C)C)CC1 | 5.06% | – |
| Nc1nc(COC(=O)c2ccc([N+](=O)[O-])cc2)nc(Nc2ccccc2)n1 | 3.62% | – |
| Cc1ccc(-c2c(-c3nn(C)c4ncnc(N5CC[C@H](N6CCCCC6)C5)c34)cnn2C)cc1 | 0.644% | – |
| Cc1cc(C)c2nc(-c3ccccn3)cc(C(=O)Nc3ccc(S(=O)(=O)Nc4onc(C)c4C)cc3)c2c1 | 3.65% | – |
| CC1(C(=O)O)CCCC2(C)C3CCC4CC3(CCC12)CC4(O)CO (stereo not drawn) | -1.07% | – |
| C[C@]1(O)CC[C@@H]2C(C(=O)O)=CO[C@@H](O[C@@H]3O[C@H](CO)[C@@H](O)[C@H](O)[C@H]3O)[C@@H]21 | 8.38% | – |
| CCC(C)/C=C(C)/C=C/C1=CC2=CC(=O)C(C)(O)C(OC(C)=O)C2CO1 (stereo not drawn) | -10.2% | – |
| C[C@@H]1O[C@@H](OC(=O)Cc2ccccc2)[C@H](O)[C@H](O)[C@H]1O | 5.01% | – |
| C=Cc1ccc(O[C@@H]2O[C@H](CO[C@@H]3O[C@@H](C)[C@H](O)[C@@H](O)[C@H]3O)[C@@H](O)[C@H](O)[C@H]2O)cc1 | – | inactive [at 17.3 µM] |
| Cc1cc(=O)oc2cc(NC(=O)[C@H](CCC(=O)O)NC(=O)[C@H](CC(C)C)NC(=O)[C@H](CC(C)C)NC(=O)OCc3ccccc3)ccc12 (Cbz-Leu-Leu-Glu-{AMC}) | – | inactive |
| C=C[C@H]1[C@H](O[C@@H]2O[C@H](CO)[C@@H](O)[C@H](OC(=O)/C=C/c3ccc(O)c(OC)c3)[C@H]2O)OC=C2C(=O)OCC[C@]21O | 4.57% [at 17.3 µM] | – |
| C=C1C(=O)O[C@@H]2/C=C(\C)CC/C=C(\C(=O)O[C@@H]3O[C@H](CO)[C@@H](O)[C@H](O)[C@H]3O)CC[C@@H]12 | -4.51% [at 17.3 µM] | – |
